# Shown are actives, neighbours in structure and some others; about 5.7% of the full set was active somewhere.
# KB-V1 MDR tox = kills drug-selected multidrug resistant KB-V1 cells; KB-V1 MDR cells viability, CellTiter-Glo, 72 h; Potency, µM (series often up to 46.1 µM), hits mostly cytotoxic; 3.4% of 400,000 active; AID 1347076; also: nearly all actives have a fitted effect of over 60% in size
#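 Cytotoxicity toward P-gp-expressing KB-V1 cells was determined as loss of CellTiter-Glo luminescence after 72 h at 37 degrees C. Compounds were tested in quantitative HTS format across a concentration range, with curves fitted to normalized data.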
# A549 viability = A549 cytotoxicity, counter-screen for Nrf2 inhibitors. AID 504648. 0.16% of 390,000 active. Potency, µM (doses to about 46 µM), most hits filed as inhibitors. A549 ARE-Fluc cells, CellTiter-Fluor viability, 18-24 h
#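 Cytotoxicity counterscreen: CellTiter-Fluor fluorescence was measured in A549 ARE_Fluc cells after 18-24 h of compound exposure in a concentration series. The subsequent BugLite luminescent read reports ARE-luciferase activity.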
# PI4K2A inh = blocks human PI4K2A kinase activity; activity change, negative = inhibition, % at 76.9 µM; purified PI4K2A, ADP-Glo luminescence, 1 h; hits give low values; Q9BTU6; AID 1346378; 0.13% of 420,000 active; in the data active = activity change below about -50%; inconclusive = mostly about -30% to -49%
# Target sequence (Q9BTU6 whole entry, looked up): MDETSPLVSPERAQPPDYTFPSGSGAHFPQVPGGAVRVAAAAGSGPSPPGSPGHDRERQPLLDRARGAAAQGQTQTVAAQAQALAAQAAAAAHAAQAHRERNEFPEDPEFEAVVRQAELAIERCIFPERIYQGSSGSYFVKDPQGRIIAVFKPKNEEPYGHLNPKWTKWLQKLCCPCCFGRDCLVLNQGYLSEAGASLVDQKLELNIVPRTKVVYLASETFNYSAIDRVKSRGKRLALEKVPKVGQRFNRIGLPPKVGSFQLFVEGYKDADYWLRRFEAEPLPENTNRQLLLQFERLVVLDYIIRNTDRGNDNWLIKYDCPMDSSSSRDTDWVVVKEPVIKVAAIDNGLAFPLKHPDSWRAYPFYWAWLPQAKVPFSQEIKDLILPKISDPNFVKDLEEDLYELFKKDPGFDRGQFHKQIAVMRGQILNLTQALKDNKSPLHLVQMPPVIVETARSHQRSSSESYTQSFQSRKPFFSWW
#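 PI4K2A activity was measured by ADP-Glo luminescence: enzyme (4 ug/mL stock) and phosphatidylinositol (1.2 mM stock) in Tris pH 7.5/MgCl2/EGTA/Triton X-100 buffer were reacted with ATP (300 microM stock) for one hour at ambient temperature.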
# Giardia kill = Giardia lamblia killing; Giardia lamblia trophozoite viability; activity change, % at 7.66 µM, hits read low; 0.15% of 340,000 active; AID 540267; in the data active = activity change below about -80%; inconclusive = between about -30% and that limit;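 also: parasites exposed to compound for two days anaerobically before the ATP read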
#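 Giardia lamblia trophozoites (100 cells/well) were incubated with compounds for 48 h at 37 deg C under anaerobic conditions. Viability was read as ATP content by one-step luminescence after 15-30 min at room temperature.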
# KB-3-1 tox = KB-3-1 parental cell cytotoxicity; KB-3-1 viability, CellTiter-Glo ATP luminescence, 72 h; Potency, µM (doses to about 46.1 µM), actives largely listed as cytotoxic; 1.4% of 400,000 active; AID 1347075; also: nearly all actives have a fitted effect of over 60% in size
#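 Cytotoxicity measured as CellTiter-Glo luminescence after 72 h at 37 C. Compound titrations were pinned onto drug-naive KB-3-1 parental adenocarcinoma cells grown in DMEM with 10% FBS, and normalized data fitted to concentration-response curves.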
# Nrf2 inh = Nrf2 pathway inhibition | Potency, µM (series often up to 46 µM), actives largely listed as inhibitors | 2.1% of 360,000 active | AID 504444 | A549 ARE-Fluc reporter, luciferase luminescence, 18-24 h; also: nearly all actives have a fitted effect of over 60% in size
#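 Nrf2 activity is the BugLite luminescence, read 15 min after reagent at room temperature, following CellTiter-Fluor cytotoxicity readout (30 min, 37C). Compound titrations were applied for 18-24 h to 5000 A549 ARE_Fluc cells/well in 5% FBS OPTI-MEM.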
# Hits are given with their value; . = inactive; ? = inconclusive; / = no result shown. Unless noted, calls follow the shape of the dose curve; as a rule, active = well fitted curve in the direction sought with a large enough effect; inconclusive = small, poorly fitted or top-dose-only effect, or another doubt; inactive = no such curve, though single readings can be large; an effect the other way counts as inactive or inconclusive.
SMILES,KB-V1 MDR tox,A549 viability,PI4K2A inh,Giardia kill,KB-3-1 tox,Nrf2 inh
Cn1c(-c2sc3ccccc3c2Cl)n[nH]c1=S,16µM,.,.,.,21µM,?
CCCCCN(CCCCC)c1ccc(/C=C/c2ccnc3ccccc23)cc1,?,/,/,/,.,/
COc1ccc(/C=C2\SC(=Nc3ccccc3OC)NC2=O)cc1,?,.,.,.,?,?
CC(C)CN1C(=O)C[C@@]2(C(=O)N(C)c3ccc(NC(=O)c4cc(F)ccc4F)cc32)C1c1ccccc1 (stereo not given in full),/,/,.,/,/,/
COc1ccc(NC(=O)CSc2ncc(-c3ccc(F)cc3)n2Cc2ccco2)cc1,.,.,.,.,.,15.8µM
Cc1ccc(-c2n[nH]c(=O)c3ccccc23)cc1S(=O)(=O)N(C)C,.,.,.,.,.,.
CC(NC(=O)c1noc2c1CCCC2)c1ccccc1 (stereo not given),16.4µM,?,.,.,.,?
Cc1cccc(NC(=O)COc2cccc3c2CCN(Cc2ccccc2)C3=O)c1C,9.2µM,.,.,.,.,.
Cc1ccc(NC(=O)COc2cccc(C)c2C)cc1S(=O)(=O)N1CCCCCC1,.,.,.,.,.,26µM
CC(C)(C)c1ccc(C(=O)c2c[nH]c(C(=O)NCCCN3CCOCC3)c2)cc1,18µM,.,.,.,.,.
CCCOc1cccc(C(=O)N(Cc2ccc(OC)c(OC)c2)C2CCS(=O)(=O)C2)c1 (stereo not given),16µM,.,.,.,.,.
CC(C)(C)c1ccc(OCC(=O)N/N=C/c2cc(Br)ccc2OC(=O)c2ccco2)cc1,7.3µM,.,.,.,?,.
O=C(C1CCCN(S(=O)(=O)c2cccnc2)C1)N1CCN(c2ccccn2)CC1 (stereo not given),.,.,.,.,.,?
N#Cc1ccc(/C=C2\CC3(OC(=O)c4ccc(Cl)cc4)CCCN2C3)cc1 (stereo not given),/,/,.,/,/,/
CSc1nc2cc(S(=O)(=O)N3CCOCC3)ccc2s1,.,.,.,.,?,.
O=C1CNCc2[nH]c3ccccc3c2N1c1ccccc1,23µM,.,.,.,.,.
O=C(Nc1ccccc1N1CCOCC1)c1cc2ccccc2o1,?,.,.,.,.,?
CCn1c2ccccc2c2n[nH]c(=S)nc21,6.5µM,.,.,?,?,.
C[C@@H]1CCN(C2CC2)S(=O)(=O)c2ccc(N3CCC[C@@H]3CO)cc2O1,/,/,.,/,/,/
CCOc1ccc(-n2c(C)cc(/C=C3/C(=N)N4C(=NC3=O)SN=C4S(C)(=O)=O)c2C)cc1,.,?,.,.,.,4.6µM
O=C(CSc1nc(=O)n(Cc2ccccn2)c2c1CCC2)Nc1ccccc1,/,.,.,.,/,26µM
CCNC(=O)C(=O)c1c(-c2ccccc2)[nH]c2ccccc12,?,.,.,.,.,.
COc1cccc(OCc2cc(C3Nc4ccccc4C(=O)N3c3ccccc3)ccc2OC)c1 (stereo not given),.,.,/,.,?,.
COc1ccc(NC(=O)CN(C)C(=O)Cc2ccc3c(c2)OCCO3)cc1,?,.,.,.,.,.
CC(=O)C1(C(=O)N2CCOCC2)CC(c2ccccc2C(F)(F)F)=NO1 (stereo not given),/,/,.,/,/,/
SMILES,KB-V1 MDR tox,A549 viability,PI4K2A inh,Giardia kill,KB-3-1 tox,Nrf2 inh
CCOc1cc(C(=S)N2CCOCC2)ccc1OS(=O)(=O)c1ccc(NC(C)=O)cc1,?,.,.,.,.,9.2µM
CCc1nnc(N2CCN(c3ncnc4c3oc3ccccc34)CC2)s1,.,.,.,.,.,10.3µM
COc1ccc(C(=O)/C=C/c2ccc(O)cc2)cc1,.,.,.,.,.,.
CC(C)C(NC(=O)c1c(F)cccc1F)C(=O)OCN1C(=O)c2ccccc2C1=O (stereo not given),.,.,.,.,.,.
Cc1ccc(C)c(CSc2nnc(-c3cccs3)n2Cc2ccco2)c1,18µM,?,.,.,.,?
Cc1cc(-c2nnc(-c3ccccc3)c(-c3ccccc3)n2)c(C)o1,.,/,.,.,.,?
CN(C)c1nc(SCCOC(=O)Nc2ccccc2)nc(N(C)C)n1,14.6µM,.,.,.,.,?
CCN(Cc1ccccc1)C(=O)Cn1c(=O)n(-c2cccc(C)c2)c(=O)c2c1c1cc(C)ccc1n2C,.,.,.,/,.,?
O=C(NCc1ccc(Cl)cc1)c1ccc(OCC2CCCO2)cc1 (stereo not given),16.4µM,.,.,.,.,.
COc1ccc(Cl)cc1S(=O)(=O)NCc1ccc2c(c1)CCN2C(=O)c1cccc(C)c1,/,?,.,/,/,/
CN(C)c1ccc(/C=C/c2ccnc3ccccc23)cc1C=O,.,/,/,/,.,/
COc1cccc(C(=O)C2CN(c3ccccc3)CC2c2ccc(Cl)cc2)c1 (stereo not given),16µM,.,.,.,.,.
CCOc1ccc(NC(=S)N(CCc2c(C)[nH]c3ccccc23)Cc2cccnc2)cc1,?,.,.,.,.,.
CC(Oc1ccccc1F)C(=O)N1CCC(c2nc3ccccc3o2)CC1 (stereo not given),/,.,.,/,/,.
Nc1sc(Cc2ccccc2)cc1C(=O)c1c(-c2ccccc2)[nH]c2ccccc12,13µM,/,.,/,5.8µM,/
CCc1c(C)nc2ncnn2c1Nc1ccc(C(C)=O)cc1,.,.,.,.,.,.
CCc1ccc(C(=O)CSc2nnc(C3CC3)n2C2CC2)cc1,12µM,.,.,.,.,.
COc1ccc(CCNC(=O)c2[nH]c(C)c(C(C)=O)c2C)cc1OC,.,.,.,.,.,.
O=C(Cn1ncc2ccsc2c1=O)N1CCN(c2ccc(Cl)cc2)CC1,20.6µM,.,.,/,?,?
O=C(CNC(=O)C(c1ccccc1)c1ccccc1)OCC(=O)c1ccc2ccccc2c1,.,.,/,.,.,.
CCC(C)Sc1cc(-c2nc3cc(C)ccn3c2NC2CCCCC2)ccc1OC (stereo not given),20.6µM,?,.,.,?,?
Cc1ccc(Cn2nnc3c(=O)n(CC(=O)N4CCN(c5ccccc5)CC4)cnc32)cc1,5.2µM,.,.,.,.,?
CC(=O)c1cn(CCOc2cc(C)ccc2C)c2ccccc12,2.1µM,.,.,.,?,6.5µM
O=C(NCc1cccc(C(F)(F)F)c1)O[C@H]1CC[C@@]23CCCN2C(=O)CCC[C@H]3C1,/,/,.,/,/,/
CC(C)OCCCNC(=O)c1ccc2c(c1)NC(=O)c1ccccc1S2,?,.,.,.,.,21µM
Nn1c(SCC(=O)NC2CCCCC2)nnc1-c1n[nH]c2c1CCC2,/,/,.,/,/,/
COc1cc(NS(=O)(=O)c2ccc(Br)s2)cc(OC)c1,16µM,.,.,.,?,?
